Reference: PubChem BioAssay
Values joined by “and” are separate entries in the source; they are usually repeats but may differ in a detail not shown here. Identical values can stand only once. The list shows a part of the results. Results filed as inconclusive are left out. Active and inactive are the calls of the source.

Experiments:
PubChem AID 1714 = settings: HEK293-KCC2 + bumetanide/ouabain, thallium flux FluoZin2; at 10 µM; stronger effect = higher value
[1] = target: Solute carrier family 12 member 5 (Homo sapiens) (UniProt Q9H2X9); experiment: KCC2 modulators without ouabain present, confirmation, cell-based, HEK293 KCC2, thallium flux, FluoZin2, secondary assay 2 (AID 1715;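 active means thallium flux slope more than 3 SD above or below the plate's solvent-only control mean, mostly below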;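 further: raw slope with 0.1% DMSO as baseline and bumetanide as block control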); settings: HEK293-KCC2, thallium flux FluoZin2 fluorescence; at 10 µM; actives lie on both sides; F/F0 rise rate, 10–20 s post-thallium
Chain of Solute carrier family 12 member 5 (Homo sapiens) (Q9H2X9 whole entry, looked up): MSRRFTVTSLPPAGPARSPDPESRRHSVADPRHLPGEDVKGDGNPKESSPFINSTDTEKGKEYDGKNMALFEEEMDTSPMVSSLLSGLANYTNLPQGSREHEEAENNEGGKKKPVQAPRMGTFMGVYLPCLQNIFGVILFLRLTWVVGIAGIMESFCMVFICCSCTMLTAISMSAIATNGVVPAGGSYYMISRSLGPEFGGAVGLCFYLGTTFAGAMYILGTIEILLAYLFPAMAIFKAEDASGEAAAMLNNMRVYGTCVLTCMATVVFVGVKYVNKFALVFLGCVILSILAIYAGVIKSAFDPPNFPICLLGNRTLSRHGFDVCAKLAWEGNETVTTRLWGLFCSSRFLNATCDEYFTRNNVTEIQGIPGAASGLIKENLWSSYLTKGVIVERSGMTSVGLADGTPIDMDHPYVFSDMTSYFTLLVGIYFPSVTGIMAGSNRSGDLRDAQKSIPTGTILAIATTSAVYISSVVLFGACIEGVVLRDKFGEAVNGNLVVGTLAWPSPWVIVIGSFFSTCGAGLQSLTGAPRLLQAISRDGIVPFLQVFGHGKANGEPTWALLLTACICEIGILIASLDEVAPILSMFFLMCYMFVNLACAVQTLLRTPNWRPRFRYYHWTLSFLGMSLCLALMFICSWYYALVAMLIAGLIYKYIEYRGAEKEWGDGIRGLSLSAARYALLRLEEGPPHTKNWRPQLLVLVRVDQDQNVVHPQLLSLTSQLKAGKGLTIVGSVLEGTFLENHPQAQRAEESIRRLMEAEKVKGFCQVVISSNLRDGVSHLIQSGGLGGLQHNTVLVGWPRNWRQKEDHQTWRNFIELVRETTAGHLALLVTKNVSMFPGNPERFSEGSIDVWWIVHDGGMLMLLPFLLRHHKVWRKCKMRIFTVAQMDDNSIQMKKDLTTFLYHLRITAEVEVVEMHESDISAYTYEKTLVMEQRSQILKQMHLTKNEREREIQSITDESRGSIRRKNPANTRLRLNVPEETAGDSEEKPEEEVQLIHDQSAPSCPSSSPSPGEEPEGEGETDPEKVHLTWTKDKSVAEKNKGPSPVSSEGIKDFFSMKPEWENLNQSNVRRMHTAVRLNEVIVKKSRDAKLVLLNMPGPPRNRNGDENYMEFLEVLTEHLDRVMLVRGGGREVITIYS

[2] = thallium flux modulation in parental HEK cells, confirmation, counter-screen for KCC2 modulator project, cell-based, counterscreen 1 (AID 1716); settings: HEK293 parental cells, thallium flux FluoZin2, ouabain; at 10 µM; baseline-ratio fluorescence slope, 10–20 s after thallium
[3] = native HEK Tl+ uptake effects, second counter-screen – HEK cells, counterscreen 2, counter-screen for KCC2 modulator project, confirmation (AID 1718;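 active means thallium flux slope above the same plate's solvent-control mean plus 3 SD in both duplicate wells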;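 further: run without ouabain in cells lacking the KCC2 cotransporter; slope of fluorescence scaled to its starting value between 10 and 20 s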); settings: HEK293 parental, thallium flux FluoZin-2 fluorescence slope; at 10 µM
[4] = target: Solute carrier family 12 member 5 (Homo sapiens) (UniProt Q9H2X9); experiment: KCC2 inhibitors and activators, ouabain retest, confirmation, HEK-KCC2 cells (AID 1717;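 active means thallium flux slope beyond 3 SD from same-plate DMSO control mean in most replicates, usually higher, sometimes lower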;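 further: slope of initial-normalized fluorescence between seconds 10 and 20 after thallium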); settings: HEK293-KCC2, thallium flux FluoZin2 fluorescence, at 10 µM, bidirectional: low = inhibitor, high = activator
[5] = inhibitors of TNFa-induced NFkB p65 translocation, primary screen, imaging, HUVEC, MLSMR starter and 10KST1 sets (AID 438;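 active means inhibition above 20% together with a positive visual image hit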;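 further: compound added about 3h40 before a 20 min TNFalpha stimulation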;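 on inhibition: signal is the nuclear over cytoplasmic p65 intensity ratio per well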); settings: HUVEC TNFa-induced p65 nuclear translocation; cell count: measured here: nuclei count (cytotoxicity indicator), at 2.08 µM; inhibition: at 2 µM, stronger effect = higher value, 0% TNFa-plus-vehicle, 100% no-TNFa wells
[6] = inhibitors of mutant huntingtin aggregation, primary screen, imaging, exon1htt(103Q)mCFP cells, high-content imaging (AID 483;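 active means visual image review flags a hit and inhibition of aggregation exceeds 20%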;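 further: compound exposure lasted 3 days before fixation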;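 on nuclei count: percent of the per-plate median nuclei count of sample wells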); settings: exon1htt(103Q)mCFP cell line, aggregate imaging, at 2 µM; inhibition of aggregation: stronger effect = higher value; nuclei count: measured here: cell count, toxicity
[7] = inhibitors of E-selectin induction by TNFa, primary screen, imaging, HUVEC, immunofluorescence, MLSMR starter and 10KST1 sets (AID 487;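 active means visually confirmed hit in the image check and inhibition above 20%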;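 on inhibition: signal is fraction of cell area covered by stained E-selectin grains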;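 on nuclei count: 100% = median nuclei count of all wells on the same plate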); settings: HUVEC TNFalpha-induced E-selectin immunofluorescence imaging, at 2 µM; inhibition: stronger effect = higher value; nuclei count: measured here: cell number, toxicity
[8] = DUSP6 inhibitors restoring Erk phosphorylation by chemical complementation, primary imaging in DUSP6-transfected HeLa (AID 609;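 active means compounds giving at least 50% inhibition in the cell-based MKP-3 phosphatase rescue imaging test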;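 on inhibition: phospho-Erk level distribution per well compared with pooled transfected vehicle control wells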); settings: HeLa MKP-3 transfected, phospho-Erk imaging KS statistic, at 10 µM, cells stimulated with TPA for 15 min
[9] = target: Dual specificity protein phosphatase 6 (Homo sapiens) (UniProt Q16828); experiment: as above; settings: HeLa MKP-3 transfected, phospho-Erk imaging KS statistic; at 10 µM; stronger effect = higher value; cells stimulated with TPA for 15 min
Chain of Dual specificity protein phosphatase 6 (Homo sapiens) (Q16828 whole entry, looked up): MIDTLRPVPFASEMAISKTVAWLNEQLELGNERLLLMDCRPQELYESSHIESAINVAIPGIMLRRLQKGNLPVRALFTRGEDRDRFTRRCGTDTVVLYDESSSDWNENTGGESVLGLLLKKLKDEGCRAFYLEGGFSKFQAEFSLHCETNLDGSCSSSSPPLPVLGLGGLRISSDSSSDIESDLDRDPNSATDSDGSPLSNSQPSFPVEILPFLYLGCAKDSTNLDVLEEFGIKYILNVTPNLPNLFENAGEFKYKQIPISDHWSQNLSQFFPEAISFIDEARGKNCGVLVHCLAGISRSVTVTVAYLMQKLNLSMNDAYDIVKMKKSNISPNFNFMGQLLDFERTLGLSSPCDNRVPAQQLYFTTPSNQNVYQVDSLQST

[10] = target: Voltage-gated potassium channel subunit beta-2 (Rattus norvegicus) (UniProt P62483); experiment: KvBeta enzyme negative modulators, primary screen, biochemical, NADPH fluorescence (AID 622;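 active means fluorescence slope higher than the sample average by over 3 SD, cut at about -0.22 in these data, passing the limit was not always enough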;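 further: slope of raw intensity against log time taken from 70 to 1610 s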); settings: recombinant KvBeta, 4-cyanobenzaldehyde reduction, at 10 µM, stronger effect = higher value
Chain of Voltage-gated potassium channel subunit beta-2 (Rattus norvegicus) (P62483 whole entry, looked up): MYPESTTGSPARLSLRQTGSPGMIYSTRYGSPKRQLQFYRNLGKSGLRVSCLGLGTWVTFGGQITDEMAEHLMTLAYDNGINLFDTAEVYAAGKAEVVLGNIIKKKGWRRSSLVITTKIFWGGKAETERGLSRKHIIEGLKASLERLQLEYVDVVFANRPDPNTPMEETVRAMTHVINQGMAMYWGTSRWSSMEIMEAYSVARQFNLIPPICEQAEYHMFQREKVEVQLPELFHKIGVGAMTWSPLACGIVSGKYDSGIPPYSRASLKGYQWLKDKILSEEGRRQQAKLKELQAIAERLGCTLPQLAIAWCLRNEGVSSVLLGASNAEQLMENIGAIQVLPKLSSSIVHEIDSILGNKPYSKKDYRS

[11] = target: Voltage-gated potassium channel subunit beta-2 (Rattus norvegicus) (UniProt P62483); experiment: KvBeta positive modulators, primary screen, biochemical, NADPH fluorescence (AID 623;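 active means NADPH fluorescence slope more negative than the mean of all samples by about 3 SD, 99.7% confidence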;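 further: fluorescence intensity change per second fitted from 20 to 320 s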); settings: Recombinant KvBeta, NADPH fluorescence decrease slope, 10 min; at 10 µM; stronger effect = lower value
[12] = target: Alpha-2C adrenergic receptor (Homo sapiens) (UniProt P18825); experiment: modulators of alpha2C/GIRK thallium flux, primary screen, cell-based, HEK293 alpha2C/GIRK1/2 (AID 624;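 active means fluorescence slope after compound addition differing from the mean of all screened samples at 99.7% confidence, in either direction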;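 further: slope of fluorescence ratio to pre-addition baseline per second over 15 to 24 s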); settings: thallium flux BTC fluorescence, at 10 µM, actives lie on both sides
Chain of Alpha-2C adrenergic receptor (Homo sapiens) (P18825 whole entry, looked up): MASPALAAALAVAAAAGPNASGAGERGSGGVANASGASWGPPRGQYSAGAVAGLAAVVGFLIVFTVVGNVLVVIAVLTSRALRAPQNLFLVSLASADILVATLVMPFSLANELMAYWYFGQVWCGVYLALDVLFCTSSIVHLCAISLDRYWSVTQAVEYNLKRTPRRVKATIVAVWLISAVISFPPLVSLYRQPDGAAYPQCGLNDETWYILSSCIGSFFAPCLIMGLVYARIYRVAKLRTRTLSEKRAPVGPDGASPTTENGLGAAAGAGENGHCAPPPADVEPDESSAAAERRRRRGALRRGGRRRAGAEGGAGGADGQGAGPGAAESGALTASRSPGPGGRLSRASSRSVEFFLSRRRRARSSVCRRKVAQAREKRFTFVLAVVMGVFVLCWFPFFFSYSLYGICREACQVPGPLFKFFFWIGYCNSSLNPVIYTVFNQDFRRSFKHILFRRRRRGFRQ

[13] = inhibitors of Chlamydomonas gravitaxis, primary screen, whole organism, Chlamydomonas reinhardtii, WT vs cilia-less mutant, absorbance, 96-well (AID 463189;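 active means inhibition at or above 50% relative to wild type and mutant plate controls; inactive means inhibition below 50%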;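 further: 0% = wild type cc124 cells in DMSO and 100% = ciliumless bld1 mutant cells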); settings: OD600 absorbance, 2 days, at 10 µM, stronger effect = higher value
[14] = inhibitors of Sendai virus-induced IRF3 signaling, primary screen, TLR/RLR signaling modifier project, cell-based, Sendai virus stimulus, luciferase, 10K MLSCN set (AID 602276;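 active means inhibition at or above 50% at 10 µM; inactive means inhibition below 50%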;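 further: firefly luciferase from ISG56 promoter only with Renilla not read in this screen; 0% = Sendai virus plus DMSO and 100% = medium plus DMSO without virus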); settings: HEK293 RL24 IRF3 luciferase reporter, at 10 µM, stronger effect = higher value
[15] = inhibitors of poly I:C-induced TLR3 signaling, primary screen, cell-based, poly I:C stimulus, luciferase, 10K MLSCN set (AID 602277;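 active means inhibition of the reporter signal at or above 50%; inactive means inhibition below 50%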); settings: HEK293-TLR3 RL24 IRF3 luciferase reporter, at 10 µM, stronger effect = higher value
[16] = target: Solute carrier family 12 member 5 (Homo sapiens) (UniProt Q9H2X9); experiment: KCC2 modulators in sodium-free buffer, confirmation, cell-based, HEK293 KCC2, thallium flux, secondary assay (AID 1713;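 active means thallium flux slope above the same plate's solvent-only control mean plus 3 SD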); settings: FluoZin2 fluorescence, at 10 µM, stronger effect = higher value
[17] = measured here: cell density z-score
[18] = measured here: nuclear c-Myc green intensity z-score
[19] = measured here: nuclear pErk red intensity z-score, stronger effect = higher value

## CCC(CC)NC(=O)CSc1nnc(-c2c[nH]c3ccccc23)o1
PubChem AID 1714;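 further: raw slope of fluorescence over initial fluorescence between 10 and 20 s after thallium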
  normalized thallium flux: 0.00461 (inactive)
[1]
  normalized thallium flux: 0.0248 (active)
[2]
  thallium flux rate (normalised fluorescence): 0.00757 (inactive)
[3]
  thallium flux slope: 0.0106 (inactive)

## O=C(CSc1cccc2cccnc12)N/N=C/c1cccnc1
PubChem AID 1714;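 further: raw slope of fluorescence over initial fluorescence between 10 and 20 s after thallium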
  normalized thallium flux: 0.0504 (active)
[1]
  normalized thallium flux: 0.0285 (inactive)
[2]
  thallium flux rate (normalised fluorescence): 0.0251 (active)
[4]
  raw Tl+ flux slope (below DMSO = inhibition, above = activation): 0.0449 (active)
[3]
  thallium flux slope: 0.0116 (active)

## CCCCOc1ccc(CC(=O)NO)cc1
[5]
  cell count: 619
  inhibition: -10.2% (inactive)
[6]
  inhibition of aggregation: -11.8% (inactive)
  nuclei count: 91%
[7]
  inhibition: -41.8% (inactive)
  nuclei count: 111%
[8]; [17]
  z-score: -0.368
[8]; [18]
  z-score: -0.467
[8]; [19]
  z-score: -0.347
[9]
  inhibition: -0.493% (inactive)
[10]
  fluorescence slope: -0.547 (inactive)
[11]
  NADPH fluorescence slope: -4.3e-05 (inactive)
[12]
  slope: 0.00497 (inactive)
[13]
  inhibition: 7.46% (inactive)
[14]
  inhibition: 13.6% (inactive)
[15]
  inhibition: 31.2% (inactive)

## Cc1ccc(S(=O)(=O)NC(=O)NN2CCCCCC2)cc1
[5]
  cell count: 604
  inhibition: -5.1% (inactive)
[6]
  inhibition of aggregation: 0% (inactive)
  nuclei count: 99.6%
[7]
  inhibition: -81.9% (inactive)
  nuclei count: 122%
[8]; [17]
  z-score: 0.424
[8]; [18]
  z-score: 0.978
[8]; [19]
  z-score: -1.05
[9]
  inhibition: 21.2% (inactive)
[10]
  fluorescence slope: -0.457 (inactive)
[11]
  NADPH fluorescence slope: -5.8e-05 (inactive)
[12]
  slope: 0.00471 (inactive)
[13]
  inhibition: 6.39% (inactive) and 32.8% (inactive)
[14]
  inhibition: 9.08% (inactive)
[15]
  inhibition: 19.5% (inactive)

## Cc1ccc(C(=O)NC(=S)Nc2ccccc2C)cc1
PubChem AID 1714;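 further: raw slope of fluorescence over initial fluorescence between 10 and 20 s after thallium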
  normalized thallium flux: 0.0441 (active)
[1]
  normalized thallium flux: 0.0421 (active)
[2]
  thallium flux rate (normalised fluorescence): 0.0432 (active)
[4]
  raw Tl+ flux slope (below DMSO = inhibition, above = activation): 0.0453 (active)
[3]
  thallium flux slope: 0.0284 (active)

## CCn1cc(C(=O)O)c(=O)c2cc(F)c(N3CCNCC3)nc21
[5]
  cell count: 528
  inhibition: -1.9% (inactive)
[6]
  inhibition of aggregation: -5% (inactive)
  nuclei count: 88.6%
[7]
  inhibition: -53.3% (inactive)
  nuclei count: 92.8%
[8]; [17]
  z-score: 1.02
[8]; [18]
  z-score: -0.267
[8]; [19]
  z-score: -1.93
[9]
  inhibition: 7.39% (inactive)
[10]
  fluorescence slope: -0.463 (inactive)
[11]
  NADPH fluorescence slope: -5.7e-05 (inactive)
[12]
  slope: 0.00463 (inactive)
[13]
  inhibition: -14% (inactive)
[14]
  inhibition: 3% (inactive)
[15]
  inhibition: 17.6% (inactive)

## Cc1sc2ncnc(Sc3nc4ccccc4s3)c2c1C
[16]
  normalised thallium flux (F/F0 slope): 0.0102 (inactive)
[1]
  normalized thallium flux: 0.0292 (inactive)
[2]
  thallium flux rate (normalised fluorescence): 0.00801 (inactive)
[3]
  thallium flux slope: 0.0107 (inactive)

## C/C(=C\C(=O)c1ccc(Br)cc1)N1CCCCC1
PubChem AID 1714;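 further: raw slope of fluorescence over initial fluorescence between 10 and 20 s after thallium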
  normalized thallium flux: 0.0396 (active)
[1]
  normalized thallium flux: 0.0283 (inactive)
[2]
  thallium flux rate (normalised fluorescence): 0.0152 (active)
[3]
  thallium flux slope: 0.0111 (active)
